Bioassay records (PubChem)
The list is not random: actives were taken first. Their share in the collection is about 21%.
Pf growth 48h = Primary qHTS for delayed death inhibitors of the malarial parasite plastid, 48 hour incubation; P. falciparum luciferase growth in erythrocytes, 48 h; Potency, µM (titrated, usually from 28.7 µM), hits mostly inhibitors; hit rate 5.9% among 310,000; AID 504832, 2011
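Luciferase-expressing parasites in RBCs, 2% Hct / 0.1% parasitemia final; RPMI 1640 + 0.5% Albumax; 37 C, 5% CO2, one generation; luminescence read-out, lower signal = inhibition.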
Shiga inhibitor = A qHTS for Small Molecule Inhibitors of Shiga Toxin; Vero cells, Shiga toxin protein synthesis inhibition reporter; inhibition, % at 38.7 µM; hit rate 9.2% among 290,000; in the data active means inhibition mostly above about 28%, no sharp cut-off; inactive means mostly below about 43%
NS1 function inh = qHTS Assay for Inhibitors of Influenza NS1 Protein Function. hit rate 0.4% among 270,000. Potency, µM (top dose mostly 46.1 µM); calls by dose curve; further: actives are rising curves; nearly all actives have a fitted effect of over 50% in size
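Read-out: OD600 growth recovery of NS1-expressing budding yeast. Cells grown overnight at 30C in -URA glucose medium, washed, resuspended and diluted 1:100 in 2% galactose assay medium, pH 6.0. Same strain lacking NS1 served as positive control.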
Cycloheximide cs = Cycloheximide Counterscreen for Small Molecule Inhibitors of Shiga Toxin; cell reporter, cycloheximide protein synthesis inhibition counterscreen; max response, %; hit rate 12% among 300,000; AID 2314, 2010; in the data active means max response mostly above about 13%, no sharp cut-off; inactive means mostly below about 14%; further: read at 38.3 µM for the half of the compounds with a filed dose
Pf growth 96h = Primary qHTS for delayed death inhibitors of the malarial parasite plastid, 96 hour incubation; P. falciparum luciferase reporter growth, 96 h; Potency, µM (doses to about 28.7 µM), actives largely listed as inhibitors; hit rate 6.9% among 320,000; AID 504834, 2011
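Two-generation exposure (96 h) targets delayed-death phenotype. Reporter parasites carrying integrated firefly luciferase, in red cells at 2% hematocrit and 0.05% parasitemia final, kept at 37 C, 5% CO2; luminescence loss indicates inhibition.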
FBPA Giardia inh = qHTS Assay for Inhibitors of Fructose-1,6-bisphosphate Aldolase from Giardia Lamblia | Potency, µM (top dose mostly 59.6 µM), most hits filed as inhibitors | purified Giardia FBPA | hit rate 0.71% among 290,000 | AID 2451, 2010 | A8B2U2; further: nearly all actives have a fitted effect of over 55% in size
Target sequence (A8B2U2 whole entry, looked up): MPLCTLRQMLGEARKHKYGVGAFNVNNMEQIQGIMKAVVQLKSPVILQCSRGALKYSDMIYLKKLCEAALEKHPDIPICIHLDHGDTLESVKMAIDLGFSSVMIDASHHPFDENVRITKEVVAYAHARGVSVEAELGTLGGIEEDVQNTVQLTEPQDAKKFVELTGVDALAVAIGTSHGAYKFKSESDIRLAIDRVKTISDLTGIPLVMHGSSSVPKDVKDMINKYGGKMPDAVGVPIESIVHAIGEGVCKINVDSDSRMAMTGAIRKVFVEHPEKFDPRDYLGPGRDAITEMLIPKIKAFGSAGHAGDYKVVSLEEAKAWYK
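40 nM FBPA preincubated 10 min at RT with compound (up to 57.5 uM final), then substrate plus GAPDH/TPI/NAD/arsenate coupling and diaphorase/resazurin added. Fluorescence read after 20 min at RT, 525/598 nm.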
A number is an active result; n = inactive; u = inconclusive; x = no result given; [ ] = dose if it differs, or a comment. Unless noted, the call rests on the fitted dose curve; in most records, active means well fitted curve in the direction sought with a large enough effect; inconclusive means small, poorly fitted or top-dose-only effect, or another doubt; inactive means no such curve, though single readings can be large; an effect the other way counts as inactive or inconclusive.

SMILES	Pf growth 48h	Shiga inhibitor	NS1 function inh	Cycloheximide cs	Pf growth 96h	FBPA Giardia inh
COCCN1C(=O)c2[nH]nc(-c3ccccc3O)c2C1c1ccc(OCc2ccccc2)c(OC)c1 (stereo not drawn)	x	n	x	n	x	x
C[C@]12CC[C@@H]3c4ccc(O)cc4CC[C@H]3[C@@H]1CCC2=O	u	n	n	n	13.1µM	n
C1=C[C@@H]2CCN(Cc3ccccc3)Cc3cccc(c32)C1	8.3µM	x	x	x	7.4µM	x
CCN(CC(=O)Nc1c(F)cccc1F)C(=O)c1cc([N+](=O)[O-])ccc1N1CCCCC1	u	x	x	x	n	x
COc1cccc(OCC(O)CNC2CCCC2)c1 (stereo not drawn)	n	n	n	n	u	u
Cc1cc(C)c(S(=O)(=O)Nc2cc(SCC(=O)O)c(O)c3ccccc23)cc1C	10µM	n	n	n	2.6µM	4µM
CCOc1ccc(C(CCc2ccccc2)NC(=O)c2ccccc2OC)cc1OCC (stereo not drawn)	x	n	n	n	u	n
O=C1OCc2cc(-n3cccc3)ccc21	n	n	x	17	u	n
CCCn1nnc(NC(=O)c2ccc(Br)cc2)n1	n	99	n[9.22 µM]	45	n	n
CCCCCCn1c(CN2CCN(Cc3ccccc3)CC2)nc2c1c(=O)n(C)c(=O)n2C	u	n	n	n	n	n
CCOCCCNC(=O)C(NC(=O)CNC(C)=O)c1ccc(C)cc1 (stereo not drawn)	n	n	n	n	9.3µM	n
CCc1cc2c(=O)c(-c3nc4ccccc4[nH]3)coc2cc1OC(=O)N1CCOCC1	n	n	n	24	n	n
CCOC(=O)CSc1nnc(-c2ccc(S(=O)(=O)N3CCOCC3)cc2)n1-c1ccccc1	7.4µM	n	n	n	x	n
CC(C)Cn1c(SCC(=O)NCc2ccc(Cl)cc2)nnc1-c1cccc(S(=O)(=O)N2CCOCC2)c1	u	n	n	n	9.3µM	n
CCOC(=O)N1CCN(c2nc(-c3ccccc3)c3cc(C)ccc3n2)CC1	10.4µM	n	n	n	u	n
O=C(NNC(=S)NC(=O)c1sc2ccccc2c1Cl)c1ccc(Cl)cc1	n	n	n	13.7	n	u
Cc1ccc2nc(N3CCN(CCO)CC3)nc(-c3ccccc3)c2c1	u	n	n	n	u	n
CC(Sc1nnc(-c2cccnc2)n1-c1ccccc1F)C(=O)N1CCCc2ccccc21 (stereo not drawn)	u	n	n	17	u	n
CCNC(=O)COC(=O)c1cc(C)nc2ccccc12	n	n	x	n	n	n
O=C(Cc1ccccc1)N1CCCC(c2nc(-c3ccc(S(=O)(=O)N4CCCC4)cc3)no2)C1 (stereo not drawn)	x	n	n	n	8.28µM	n
O=C(COc1ccc2c(c1)OCO2)NC12CC3CC(CC(C3)C1)C2	u	44	n	17	n	n
CC[C@H](C)[C@H](NC(=O)[C@H](CC(C)C)NC(=O)[C@H](CO)NC(=O)[C@H](CCC(=O)O)NC(=O)[C@H](CC(C)C)NC(=O)[C@H](Cc1ccc(O)cc1)NC(=O)[C@H](CCCCN)NC(=O)[C@H](CCCCN)NC(=O)[C@H](C)NC(=O)[C@H](CO)NC(=O)[C@H](CC(C)C)NC(=O)[C@H](CCC(N)=O)NC(=O)CNC(=O)[C@H](CC(C)C)NC(=O)[C@H](CC(C)C)NC(=O)[C@H](CCCNC(=N)N)NC(=O)[C@H](CO)NC(=O)[C@H](Cc1ccccc1)NC(=O)[C@H](CC(=O)O)NC(=O)[C@H](CO)NC(=O)[C@@H](NC(=O)[C@H](Cc1ccccc1)NC(=O)[C@@H](NC(=O)CNC(=O)[C@H](CC(=O)O)NC(=O)[C@H](C)NC(=O)[C@@H](N)Cc1cnc[nH]1)C(C)C)[C@@H](C)O)C(N)=O	x	n	x	n	x	n
Cc1[nH]n(-c2ccccc2)c(=O)c1N=Nc1nccs1	x	n	n	13.8	u	n
CCOP(=O)(c1ccccc1)c1nc(-c2ccccc2C)oc1N1CCCCC1 (stereo not drawn)	13µM	n	n	n	n	n
Cc1cc(NS(=O)(=O)c2ccc(NC(=O)COc3ccc(Cl)c(C)c3)cc2)no1	n	n	n	n	n	n
SMILES	Pf growth 48h	Shiga inhibitor	NS1 function inh	Cycloheximide cs	Pf growth 96h	FBPA Giardia inh
Cc1cccc(N2C(=O)N3[C@@H]4c5ccccc5OC[C@@H]4[C@@H](c4ccccc4)[C@]3(C)C2=O)c1	u	n	n	n	12µM	n
Cc1ccccc1Cc1c(C)nc2c(C(=O)NCc3ccc4c(c3)OCO4)cnn2c1C	u	n	n	n	u	n
CCC(=O)c1ccc(N2CCN(C(=O)c3ccccc3Br)CC2)c(F)c1	n	n	n	n	n	n
CCc1cc2c(=O)c(-c3nc4ccccc4[nH]3)coc2c(CN2CCC(C)CC2)c1O	x	x	n	x	x	x
COc1ccc(-c2cc(C(=O)N3CCN(c4ccccn4)CC3)c3ccccc3n2)cc1	n	75	n	43	x	n
COc1ccc(Br)cc1CN1CCN(C(=O)c2cccc(F)c2)CC1	n	n	n	n	n	u
COC(=O)CCC(=O)OC1(C)C(=O)C=C2C=C(C3CC3)N(Cc3ccccc3)C=C2C1=O (stereo not drawn)	u	n	n	n	u	u
O=C(COC(=O)[C@@H]1CCCN1S(=O)(=O)c1ccccc1F)NCc1ccc2c(c1)OCO2	n	x	x	x	n	x
COc1ncc2nc(C)c(=O)n(C[C@H]3CCCO3)c2n1	x	x	x	x	x	n
CC(C)C(C(=O)NC(C)(C)C)N(CCN1CCOCC1)C(=O)CNS(=O)(=O)c1ccccc1 (stereo not drawn)	n	n	n	n	1.85µM	n
Cc1ccc(C23CC4CC(CC(C(=O)NC(C)C)(C4)C2)C3)cc1	n	n	n	n	9.3µM	n
Cc1cc(C)nc(N/N=C/C=C/c2ccccc2)n1	n	56.7	n	29.3	u	n
CC(=O)c1ccc(-c2ccc(C(=O)N(C)c3c(N)n(Cc4ccccc4)c(=O)[nH]c3=O)o2)cc1	n	x	x	x	n	x
C=CCn1c(SCC(=O)Nc2ccccc2)nnc1-c1cccc(S(=O)(=O)N2CCOCC2)c1	x	n	n	n	n	n
CC(=O)Nc1cccc(/C(C)=N/NC(=O)c2ccc(CN3CCOCC3)cc2)c1	n	n	x	n	n	n
Cc1ccc(C(=O)Nc2ccc(C(=O)N/N=C/c3ccncc3)cc2)cc1	n	n	x	n	n	n
O=C(NCc1ccccc1)c1ccccc1Br	n	n	n	n	n	n
O=C(N/N=C/c1ccc(OC(=O)c2cccs2)cc1)c1cccc(F)c1	n	n	n	47	n	n
O=C(c1ccc(-c2nc3ccccc3s2)s1)N1CCOCC1	n	n	x	n	n	n
COC(=O)c1ccc(C(NC(=O)OCc2ccccc2)/C(C)=C/[C@@H](C)C(=O)NCc2nn(-c3ccccc3)nc2C)cc1 (stereo partly drawn)	x	x	x	x	x	n
Cc1ccc(C(=O)NCCNS(=O)(=O)c2ccccc2)cn1	n	n	n	n	u	n
Cc1cc(C(=O)CN2C(=O)c3ccccc3C2=O)c(C)n1Cc1cccs1	n	n	n	26	n	n
Cc1cc(C)nc(N/N=C/c2ccccc2)n1	n	n	n	n	n	n
